In PubChem BioAssay:
Active and inactive are the calls of the source. Unless noted, the rule behind the calls is not given here.

Tests used:
[1] = resazurin metabolic signal in HepG2 cells – cell-based, resazurin fluorescence, 24 h, PK04 Diversity Set, profiling panel (AID 1172); conditions: HepG2 viability, higher = more signal
[2] = budding yeast growth changes without added modifier – OD600, strain BY4716, 24 h, basal condition, primary screen (AID 1173); conditions: S. cerevisiae BY4716 growth, OD600, 24 h; higher = more signal, called active from +8 up or from −8 down
[3] = viability profiling in MM1S myeloma cells – cell-based, resazurin fluorescence, basal, 24 h, PK04 Diversity Set, profiling panel (AID 1174); conditions: higher = more signal, called active from +8 up or from −8 down;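 note: MM1S multiple myeloma cell line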
[4] = molecular target: Dihydroorotate dehydrogenase (quinone), mitochondrial (Plasmodium falciparum (isolate 3D7)) (UniProt Q08210); assay: inhibition of P. falciparum DHODH – biochemical, C-terminal His tag, absorbance 600 nm, primary screen (AID 1175); conditions: PfDHODH enzyme, DCIP absorbance 600 nm; higher = more signal, called active from +8 up or from −8 down;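 note: recombinant parasite enzyme with a five histidine tag at its C terminus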
[5] = inhibition of PAO1 biofilm formation – strain PAO1, LB-PBS medium, absorbance 600 nm, primary screen (AID 1176); conditions: P. aeruginosa PAO1 growth/biofilm, A600, 12 h; higher = more signal
[6] = growth modulation of vineyard yeast isolate – strain RM11-1a, OD600, basal, 24 h, primary screen (AID 1177);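 note: cultures grown under basal conditions with no added stressor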; conditions: S. cerevisiae RM11-1a growth, OD600, 24 h; higher = more signal, called active from +8 up or from −8 down
[7] = growth of efflux-deficient E. coli DRC39 – strain DRC39, OD650, 24 h, E. coli filamentation inducers, primary screen (AID 1178);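 note: growth measured as culture turbidity by optical density at 650 nm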; conditions: E. coli DRC39 acrAB, higher = more signal, called active from +8 up or from −8 down
[8] = growth of efflux-deficient E. coli DRC39 – strain DRC39, OD650, 48 h, E. coli filamentation inducers, primary screen (AID 1179);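 note: screen aims at cell division blockers that make cells filament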; conditions: E. coli DRC39 delta-acrAB growth, higher = more signal, called active from +8 up or from −8 down
[9] = viability profiling in RPMI8226 myeloma cells – cell-based, resazurin fluorescence, basal, 24 h, PK04 Diversity Set, profiling panel (AID 1180); conditions: higher = more signal;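 note: RPMI8826 multiple myeloma cell line at 5000 cells per well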
[10] = molecular target: E3 ubiquitin-protein ligase XIAP (Homo sapiens) (UniProt P98170); assay: small molecules binding XIAP protein – biophysical, small-molecule microarray, fluorescence 635 nm, primary screen (AID 1181); conditions: higher = more signal;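 note: score merges 667 nm emission and signal to noise over triplicate slides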
[11] = tested on: XIP peptide (Xip251-270) binding; assay: XIP fragment 251-270 binding compounds – biochemical, small-molecule microarray, fluorescence 635/667 nm, 0.1 µg/mL protein, primary screen (AID 1182); conditions: fluorescent protein binding, 635 nm, higher = more signal, called active from +8 up or from −8 down
XIP peptide (Xip251-270) = assay: compounds binding XIP fragment 251-270 – biochemical, small-molecule microarray, fluorescence 635/667 nm, 0.5 µg/mL protein, primary screen (AID 1183); conditions: fluorescence 635 nm, higher = more signal
[12] = blood-stage malaria parasite viability loss – strain 3D7, DAPI fluorescence, 100 nL, primary screen (AID 1184);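 note: parasites grown inside human red blood cells in medium with human serum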; conditions: P. falciparum 3D7 growth, 3 d, higher = more signal
[13] = molecular target: Homeobox protein Hox-A13 (Mus musculus) (UniProt Q62424); assay: disruptors of Hoxa13 oligonucleotide interaction – biochemical, fluorescence polarization, labeled oligonucleotide, primary screen (AID 1185); conditions: Hoxa13:DNA binding, 15 min, higher = more signal, called active from +8 up or from −8 down
[14] = blockers of DNA damage checkpoint Chk1 activation – imaging, HeLa, hydroxyurea, phospho-Chk1 antibody, percent positive cells, primary screen (AID 1186); conditions: hydroxyurea-induced phospho-Chk1 immunofluorescence imaging, higher = more signal
[15] = blockers of DNA damage checkpoint Chk1 activation – imaging, HeLa, hydroxyurea, phospho-Chk1 nuclear intensity, primary screen (AID 1187); conditions: hydroxyurea-induced phospho-Chk1 immunofluorescence imaging, higher = more signal

E3 ubiquitin-protein ligase XIAP (Homo sapiens), sequence (P98170 whole entry, looked up, the tested form may be a part): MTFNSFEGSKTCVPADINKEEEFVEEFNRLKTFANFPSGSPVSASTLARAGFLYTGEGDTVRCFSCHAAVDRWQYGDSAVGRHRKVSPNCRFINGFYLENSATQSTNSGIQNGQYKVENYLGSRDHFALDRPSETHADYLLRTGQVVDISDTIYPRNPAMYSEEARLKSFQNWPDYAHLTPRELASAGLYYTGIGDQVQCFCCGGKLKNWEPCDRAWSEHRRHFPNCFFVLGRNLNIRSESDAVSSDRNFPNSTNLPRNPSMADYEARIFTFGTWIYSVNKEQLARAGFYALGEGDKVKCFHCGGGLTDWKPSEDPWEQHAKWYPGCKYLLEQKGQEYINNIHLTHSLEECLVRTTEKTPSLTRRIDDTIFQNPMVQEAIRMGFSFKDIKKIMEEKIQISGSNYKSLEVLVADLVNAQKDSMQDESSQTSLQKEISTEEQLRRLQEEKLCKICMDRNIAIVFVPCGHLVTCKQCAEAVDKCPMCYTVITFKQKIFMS
Dihydroorotate dehydrogenase (quinone), mitochondrial (Plasmodium falciparum (isolate 3D7)), sequence (Q08210 whole entry, looked up): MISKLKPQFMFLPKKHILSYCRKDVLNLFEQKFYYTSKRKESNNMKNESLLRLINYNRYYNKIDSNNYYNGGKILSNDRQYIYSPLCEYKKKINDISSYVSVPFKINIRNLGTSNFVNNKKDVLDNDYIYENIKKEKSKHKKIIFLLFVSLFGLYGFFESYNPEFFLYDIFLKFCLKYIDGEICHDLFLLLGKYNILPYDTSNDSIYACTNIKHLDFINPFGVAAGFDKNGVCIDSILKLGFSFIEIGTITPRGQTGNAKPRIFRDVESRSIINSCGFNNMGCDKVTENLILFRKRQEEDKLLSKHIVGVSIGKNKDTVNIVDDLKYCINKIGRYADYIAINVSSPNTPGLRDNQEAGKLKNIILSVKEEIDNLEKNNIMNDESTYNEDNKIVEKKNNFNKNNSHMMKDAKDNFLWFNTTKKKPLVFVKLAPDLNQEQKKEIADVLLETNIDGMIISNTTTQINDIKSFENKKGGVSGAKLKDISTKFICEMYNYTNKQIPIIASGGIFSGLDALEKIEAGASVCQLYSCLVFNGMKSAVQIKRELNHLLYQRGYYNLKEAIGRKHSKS
Homeobox protein Hox-A13 (Mus musculus), sequence (Q62424 whole entry, looked up): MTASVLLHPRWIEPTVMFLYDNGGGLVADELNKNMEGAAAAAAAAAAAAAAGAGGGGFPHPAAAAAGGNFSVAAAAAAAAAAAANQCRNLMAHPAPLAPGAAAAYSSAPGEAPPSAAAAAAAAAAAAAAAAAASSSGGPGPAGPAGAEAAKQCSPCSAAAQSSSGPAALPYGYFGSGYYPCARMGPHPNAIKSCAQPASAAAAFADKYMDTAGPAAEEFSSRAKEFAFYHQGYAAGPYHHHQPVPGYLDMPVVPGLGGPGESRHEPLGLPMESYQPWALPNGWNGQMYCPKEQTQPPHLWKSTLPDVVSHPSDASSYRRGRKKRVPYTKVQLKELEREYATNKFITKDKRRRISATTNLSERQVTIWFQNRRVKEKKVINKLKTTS

Structure (SMILES) | z-score [1] | z-score [2] | z-score [3] | composite z-score [4] | z-score [5] | z-score [6] | z-score [7] | z-score [8] | z-score [9] | composite z-score [10] | composite z-score [11] | composite z-score (XIP peptide (Xip251-270)) | z-score [12] | z-score [13] | z-score [14] | z-score [15]
CN(C)CCCC[C@@H]1NC(=O)[C@H]2C[C@@H](C(=O)NCc3ccc(F)cc3)[C@@H](c3ccc(O)cc3)N2C1=O | 0.222 | -0.549 (inactive) | 0.766 (inactive) | -1.54 (inactive) | -0.832 (inactive) | -0.649 (inactive) | 0.11 (inactive) | 0.182 (inactive) | 0.382 | 0.207 | 2.07 (inactive) | 0.934 | -0.057 | -1.36 (inactive) | 0.806 (inactive) | 1.32 (inactive)
CCCCC=C[C@@H](NC(=O)c1ccc(C(F)(F)F)cc1)c1ccccc1 | 1.64 | -0.118 (inactive) | 0.423 (inactive) | -0.101 (inactive) | -0.222 (inactive) | 0.562 (inactive) | -0.244 (inactive) | 0.291 (inactive) | 1.1 | 0.0699 | 0.0581 (inactive) | -0.11 | 0.185 | -3.7 (inactive) | -0.587 (inactive) | -1.16 (inactive)
C[C@H]1C2[C@H](Cc3ccccc3)NC(=O)[C@]23C(=O)NCC(=O)N2CCC[C@H]2C(=O)NC/C=C\C/C=C/C3[C@@H]2O[C@]12C (some centres undefined) | 0.825 | -1.82 (inactive) | 0.741 (inactive) | -0.173 (inactive) | -0.14 (inactive) | -0.939 (inactive) | 1.02 (inactive) | 0.741 (inactive) | 1.05 | -0.258 | 0.358 (inactive) | 0.341 | 0.876 | -2.22 (inactive) | 0.353 (inactive) | 0.133 (inactive)
C=CCC(OC(C)=O)[C@@H]1[C@@H](N(Cc2cccc3ccccc23)C(=O)c2ccc(C)cc2)c2cc(OCCCO)ccc2N1C(=O)c1ccc2ccccc2n1 (some centres undefined) | 0.374 | -1.13 (inactive) | 0.36 (inactive) | -1.35 (inactive) | -0.877 (inactive) | -1.88 (inactive) | 0.257 (inactive) | 0.91 (inactive) | 0.78 | -0.0535 | 0.655 (inactive) | -0.165 | -0.344 | -0.702 (inactive) | -0.39 (inactive) | -0.404 (inactive)
NC(=O)NCC#Cc1ccc2c(c1)[C@]1(C(=O)N2)[C@H](C(=O)N2CCCCCCC2)[C@H]2C(=O)O[C@H](c3ccccc3)[C@H](c3ccccc3)N2[C@@H]1c1ccc(O)cc1 | 0.0542 | 0.319 (inactive) | 0.678 (inactive) | 0.246 (inactive) | 1.92 (inactive) | 0.0562 (inactive) | 0.271 (inactive) | -0.194 (inactive) | -0.018 | 0.751 | 0.123 (inactive) | 0.833 | 0.285 | -0.376 (inactive) | 0.0378 (inactive) | -0.144 (inactive)
NC(=O)NCC#Cc1ccc2c(c1)[C@]1(C(=O)N2)[C@H](C(=O)Nc2nc3ccccc3s2)[C@H]2C(=O)O[C@H](c3ccccc3)[C@H](c3ccccc3)N2[C@@H]1c1ccc(OCCO)cc1 | 1.1 | 1.12 (inactive) | 0.365 (inactive) | -0.396 (inactive) | 3.99 (inactive) | 1.27 (inactive) | 0.426 (inactive) | -0.221 (inactive) | -0.271 | 0.013 | -0.165 (inactive) | -0.913 | -0.245 | 0.217 (inactive) | 0.287 (inactive) | 0.68 (inactive)
C=CCC(OC(C)=O)[C@@H]1[C@@H](N(Cc2cc3ccccc3o2)C(=O)c2cccc3ccccc23)c2cc(OCCCO)ccc2N1C(=O)c1ccc2ccccc2c1 (some centres undefined) | -1.18 | -0.469 (inactive) | -0.581 (inactive) | 0.0769 (inactive) | -0.227 (inactive) | -0.389 (inactive) | -0.423 (inactive) | -0.797 (inactive) | -0.855 | -0.146 | 0.0745 (inactive) | -0.611 | -2.65 | -1.34 (inactive) | -0.328 (inactive) | -0.0311 (inactive)
C=CC[C@]1(C(=O)N(C)C)COC(c2ccc(OCCCO)cc2)=N1 | 0.0446 | -2.54 (inactive) | 0.41 (inactive) | -0.261 (inactive) | 1.21 (inactive) | 0.919 (inactive) | 0.386 (inactive) | -2.8 (inactive) | 0.764 | 0.202 | 0.113 (inactive) | 0.907 | -1.7 | -2.35 (inactive) | -0.491 (inactive) | -0.146 (inactive)
CC(C)=CCN(C(=O)C#Cc1ccccc1)[C@H](CO)c1ccccc1 | -3.85 | -0.192 (inactive) | -5.79 (inactive) | 0.885 (inactive) | -0.0218 (inactive) | 3.26 (inactive) | 0.163 (inactive) | -2.57 (inactive) | -5.82 | 0.165 | -0.415 (inactive) | -0.0445 | -1.83 | -7.52 (inactive) | -0.956 (inactive) | -0.6 (inactive)
